Shiga toxin inh = A qHTS for Small Molecule Inhibitors of Shiga Toxin. inhibition, % at 38.7 µM. Vero cells, Shiga toxin protein synthesis inhibition reporter. 9.2% of 290,000 active; in the data active = inhibition mostly above about 28%, no sharp cut-off; inactive = mostly below about 43%
NS1 function inh = qHTS Assay for Inhibitors of Influenza NS1 Protein Function; Potency, µM (doses to about 46.1 µM); AID 2326, 2010; 0.4% of 270,000 active; calls by dose curve; also: actives are rising curves; nearly all actives have a fitted effect of over 50% in size
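S. cerevisiae expressing influenza A NS1, grown in glucose, washed, then diluted 1:100 into pH 6.0 -URA galactose medium with 23 nl compound. Growth recovery read as OD600; NS1-free strain serves as control.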
LmPK inhibitor = qHTS Assay for Inhibitors of Leishmania Mexicana Pyruvate Kinase (LmPK). AID 1721, 2009. Potency, µM (series often up to 57.5 µM), hits mostly inhibitors. purified LmPK, Kinase-Glo ATP luminescence, 1 h. Q27686. 0.37% of 290,000 active
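Screened at intermediate enzyme activity to detect both inhibitors and activators: LmPK at 0.1 nM, with a 0.5 nM enzyme column as activation reference. PEP 0.5 mM, ADP 0.1 mM; ATP detected by luminescence after 1 h.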
CHX counter = Cycloheximide Counterscreen for Small Molecule Inhibitors of Shiga Toxin. 12% of 300,000 active. cell reporter, cycloheximide protein synthesis inhibition counterscreen. max response, %; in the data active = max response mostly above about 13%, no sharp cut-off; inactive = mostly below about 14%; also: read at 38.3 µM for the half of the compounds with a filed dose
Giardia FBPA inh = qHTS Assay for Inhibitors of Fructose-1,6-bisphosphate Aldolase from Giardia Lamblia; purified Giardia FBPA; 0.71% of 290,000 active; Potency, µM (doses to about 59.6 µM), most hits filed as inhibitors; AID 2451, 2010; A8B2U2; also: nearly all actives have a fitted effect of over 55% in size
Target sequence (A8B2U2 whole entry, looked up): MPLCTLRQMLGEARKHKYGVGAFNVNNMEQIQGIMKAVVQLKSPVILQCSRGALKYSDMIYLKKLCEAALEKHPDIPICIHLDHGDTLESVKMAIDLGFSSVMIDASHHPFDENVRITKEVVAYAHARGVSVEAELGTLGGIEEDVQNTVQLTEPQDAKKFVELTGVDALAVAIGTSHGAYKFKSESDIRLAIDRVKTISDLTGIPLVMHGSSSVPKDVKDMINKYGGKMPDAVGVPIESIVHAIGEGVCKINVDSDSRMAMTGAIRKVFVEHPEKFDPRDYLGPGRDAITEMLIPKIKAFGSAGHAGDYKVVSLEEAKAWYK
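Giardia FBPA (40 nM reagent) was preincubated 10 min at RT with compound (up to 57.5 uM final), then substrate plus GAPDH/TPI/NAD/arsenate coupling system with diaphorase/resazurin was added; resorufin fluorescence (525/598 nm) was read after 20 min.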
Of the large screens only hits and unclear results are named; the others gave an inactive call. Most compounds without a hit are left out; they make up all but 14% or so of the library. Unless noted, calls follow the shape of the dose curve; as a rule, active = well fitted curve in the direction sought with a large enough effect; inconclusive = small, poorly fitted or top-dose-only effect, or another doubt; inactive = no such curve, though single readings can be large; an effect the other way counts as inactive or inconclusive.

CCN(CC)C(=S)SCC(=O)c1ccc(F)cc1	Shiga toxin inh 60, CHX counter 40
CN1C(=O)C(O)(CC(=O)/C=C/C=C/c2ccccc2)c2ccccc21 (centres undefined)	none
COc1ccc(CCC(C)Nc2cccc(F)c2)cc1 (centres undefined)	CHX counter 18.4, Giardia FBPA inh inconclusive
Cc1cc(C)c(NC(=O)C2CC(=O)N(c3ccc4c(c3)OCCO4)C2)c(C)c1 (centres undefined)	CHX counter 26.0
O=C(/C=C/c1ccc(F)cc1)NCc1ccco1	Shiga toxin inh 93.8, CHX counter 45.9
COc1ccc(/C=C/c2nnc(NC(=O)C(C)(C)C)s2)cc1	CHX counter 22
Cc1cccc(C(=O)Nc2cc(NC(=O)c3cccs3)ccc2C)c1	none
CCN(CC)c1ccc(C(=O)N2CCN(Cc3ccccc3)CC2)cc1	NS1 function inh inconclusive
Cc1nn(C)cc1C(=O)NNC(=S)Nc1ccccc1	CHX counter 17.3
Cc1oc2ccc(O)cc2c1C(=O)c1ccc([N+](=O)[O-])cc1	none
Cc1ccnc(Nc2nc(-c3ccc(Cl)cc3)cs2)c1	Shiga toxin inh 42, CHX counter 38
CCOC(=O)N1CCC(NC(=O)c2cc(COc3ccc(F)cc3Cl)on2)CC1	none
Cc1ccccc1Cn1ccc(-c2ccc3c(c2)OCO3)n1	Shiga toxin inh 74, CHX counter 60
C=CCN1N=C(/C=C/c2ccccc2)CCC1=O	CHX counter 20.2 (no result: NS1 function inh)
CCn1c(SCC(=O)Nc2ccc(Cl)cc2)nc2nc3c(cc2c1=O)CCCC3	none
CC1CC=CC2C1C(=O)N(Cc1ccccc1)C2c1ccc(Br)cc1F (centres undefined)	none (no result: NS1 function inh, LmPK inhibitor)
